Data reported in ChEMBL document CHEMBL1157539, “Thousands of chemical starting points for antimalarial lead identification” (Nature, 2010).

test system: Plasmodium falciparum; assay: GSK_TCMDC: Inhibition of Plasmodium falciparum 3D7 in whole red blood cells, using parasite LDH activity as an index of growth. Test compounds present at 2uM; format: functional

**Q.** Which Inhibition does the source give for `N=c1ccn(CC(=NO)c2ccc(Cl)c(Cl)c2)cc1` here?
**A.** 87%

**Q.** For `FC(F)(F)c1ccc2[nH]c(-c3ccc(-c4cccc(CNCC5CCCO5)c4)cc3)nc2c1.O=C(O)C(F)(F)F` (centres undefined), which Inhibition is on record?
**A.** 100%

**Q.** Which Inhibition does the source give for `FC(F)(F)c1ccc2[nH]c(-c3ccc(-c4cccc(CN5CCN(CCN6CCOCC6)CC5)c4)cc3)nc2c1.O=C(O)C(F)(F)F` here?
**A.** 98%

**Q.** For `CN(C)c1ccc(CN2CCC(NC(=O)c3ccc(-c4cccc(Cl)c4)s3)CC2)cc1.O=C(O)C(F)(F)F`, which Inhibition is on record?
**A.** 93%

**Q.** Which Inhibition does the source give for `Cc1cc(NCCC(=O)Nc2ccccc2)nc(NCC2CCCCC2)n1.O=C(O)C(F)(F)F` here?
**A.** 100%

**Q.** With `Cc1ccc(NC(=O)c2ccc(CN3CCCN(Cc4cccc(Cl)c4)CC3)cc2)cc1C.O=C(O)C(F)(F)F` as the molecule, how does the Inhibition read?
**A.** 84%

**Q.** Which Inhibition does the source give for `CC1Cc2ccccc2N1S(=O)(=O)c1cccc(C(=O)Nc2nc(-c3ccccn3)cs2)c1` (centres undefined) here?
**A.** 84%

**Q.** For `CCN(CCCN1CCCCC1)c1cc(C)nc(Nc2ccc(C)cc2Cl)n1.O=C(O)C(F)(F)F`, which Inhibition is on record?
**A.** 93%

**Q.** Which Inhibition does the source give for `CCc1ccc(NC(=O)c2ccc(CN3CCCN(CC4CCCCC4)CC3)cc2)cc1.O=C(O)C(F)(F)F` here?
**A.** 96%

**Q.** Which Inhibition does the source give for `CCCCCCCCS(=O)(=O)NCCCC1CCN(CCCCCNC(=O)C=Cc2ccc(Cl)c(Cl)c2)CC1` here?
**A.** 91%

**Q.** Which Inhibition does the source give for `Cc1cnc(C(=O)Nc2cccc(-c3csc(-c4nc5ccccc5[nH]4)c3)c2)cn1` here?
**A.** 98%

**Q.** Which Inhibition does the source give for `CCCn1c(Sc2ccc(C#N)c([N+](=O)[O-])c2)nnc1-c1ccc(Cl)cc1` here?
**A.** 96%

**Q.** Which Inhibition does the source give for `COc1ccc(C2CCN(CCCCNC(=O)c3ccc(NC(=O)c4ccc(Cl)cc4)cc3)CC2)c(OC)c1.Cl` here?
**A.** 100%

**Q.** `CCCNCc1ccc(-c2ccc(CN(Cc3ccc4c(c3)OCO4)C(=O)[C@H]3CCCO3)cc2)nc1.O=C(O)C(F)(F)F` was tested. Which Inhibition did it give?
**A.** 90%

**Q.** Which Inhibition does the source give for `O=C(O)C(F)(F)F.O=[N+]([O-])c1cccc(CNCC2CCC(CNCc3cccc([N+](=O)[O-])c3)CC2)c1` (centres undefined) here?
**A.** 100%

**Q.** `CC(C)N(CC(=O)c1ccc(O)c(C(=O)O)c1)Cc1ccccc1.Cl` was tested. Which Inhibition did it give?
**A.** 97%

**Q.** `CCN(CC)CCCNc1cc[n+]([O-])c2cc3ccccc3cc12` was tested. Which Inhibition did it give?
**A.** 100%

**Q.** `Brc1cc(Br)c2c(c1)C(NCCCNc1nc3ncccc3[nH]1)CCN2.O=C(O)CCC(=O)O` (centres undefined) was tested. Which Inhibition did it give?
**A.** 99%

**Q.** For `CCN(CC)CCCC(C)Nc1c2ccccc2nc2ccc3ccccc3c12.Cl` (centres undefined), which Inhibition is on record?
**A.** 100%

**Q.** How did the Inhibition turn out when `Cc1ccc(Nc2cc(C)nn2-c2nc(C)cc(O)n2)cc1` was run?
**A.** 97%

**Q.** Which Inhibition does the source give for `CCCCCn1c(Sc2ccc(C#N)c([N+](=O)[O-])c2)nnc1-c1ccc(OC)cc1` here?
**A.** 88%

**Q.** Which Inhibition does the source give for `CCN(CC)/C(=N/C(=N)NCc1cccc(Cl)c1)NCCCCCCN/C(=N\C(=N)NCc1cccc(Cl)c1)N(CC)CC` here?
**A.** 99%

**Q.** Which Inhibition does the source give for `CCN(CC)CCNC(=O)c1ccc(NC(=O)c2cc(-c3ccncc3)nc3ccccc23)cc1` here?
**A.** 97%

**Q.** How did the Inhibition turn out when `O=C(Nc1nc(-c2ccccn2)cs1)c1ccccc1COc1ccccc1` was run?
**A.** 83%

**Q.** For `CN(C(=O)c1ccc(Br)cc1)c1ccccc1[N+](=O)[O-]`, which Inhibition is on record?
**A.** 96%

**Q.** `CC(C)(C)c1ccc(N2C(N)=NC(N)=NC2(C)C)cc1.Cl` was tested. Which Inhibition did it give?
**A.** 93%

**Q.** How did the Inhibition turn out when `CCCN1CCN(CC(O)CNC(=O)Nc2ccc(Br)cc2)CC1.O=C(O)C(F)(F)F` (centres undefined) was run?
**A.** 100%

**Q.** `O=C(CSc1nc2ccc([N+](=O)[O-])cc2s1)Nc1ccccc1-c1ccccc1` was tested. Which Inhibition did it give?
**A.** 80%

**Q.** How did the Inhibition turn out when `COc1cc(Nc2nc(N)c3cc(OC)c(OC)cc3n2)cc(OC)c1.Cl` was run?
**A.** 100%

**Q.** Which Inhibition does the source give for `Fc1ccc(NC(S)=NN=Cc2ccccn2)cc1` here?
**A.** 95%

**Q.** Which Inhibition does the source give for `O=C(Nc1ccc(-c2nc3ccccc3[nH]2)cc1)c1ccc(N2CCCC2)c([N+](=O)[O-])c1` here?
**A.** 100%

**Q.** Which Inhibition does the source give for `Cc1ccccc1CNc1ccc2nc(N)nc(N)c2c1` here?
**A.** 100%

**Q.** How did the Inhibition turn out when `O=S1(=O)C=C(c2ccccc2)CC1` was run?
**A.** 97%

**Q.** How did the Inhibition turn out when `O=C(O)C(F)(F)F.O=C1OC(c2ccccc2)(c2ccccc2)CN1CC1CCN(Cc2ccc(O)c(Cl)c2)CC1` was run?
**A.** 98%

**Q.** `COc1ccc(S(=O)(=O)N2CCCC(C)C2)cc1N1CCN(C(=O)c2ccc([N+](=O)[O-])o2)CC1` (centres undefined) was tested. Which Inhibition did it give?
**A.** 94%

**Q.** For `CC(=O)Oc1c(C2CCN(CCCCNC(=O)c3ccc(NC(=O)c4ccc(Cl)cc4)cc3)CC2)ccc2c1CCCC2`, which Inhibition is on record?
**A.** 100%

**Q.** Which Inhibition does the source give for `COc1cccc(C(=O)NCCOc2ccccc2)c1Oc1ccccc1` here?
**A.** 98%

**Q.** `CCN(CC)CCCC(C)N=c1cc(C=Cc2ccc([N+](=O)[O-])cc2)[nH]c2ccc(OC)cc12` (centres undefined) was tested. Which Inhibition did it give?
**A.** 100%

**Q.** How did the Inhibition turn out when `CCc1cn2c3c(cc(C(=O)N[C@@H](Cc4ccccc4)[C@H](O)CNC(C)(C)CCCC(C)C)cc13)N(C)S(=O)(=O)C2.O=CO` was run?
**A.** 98%
